Screening results deposited in PubChem by National Center for Advancing Translational Sciences (NCATS).
In the library only some 1.2% were active in any assay of this set; here they are far more common.
IDH1 R132H inh – qHTS for Inhibitors of mutant isocitrate dehydrogenase 1 (IDH1): qHTS. IDH1-R132H enzyme, NADPH consumption, diaphorase/resazurin fluorescence. 390,000 compounds, 0.093% hits. Potency, µM (top dose mostly 76.6 µM), for inactives: at the highest dose activity change, negative = inhibition, hits mostly inhibitors. Isocitrate dehydrogenase [NADP] cytoplasmic (Homo sapiens), O75874; further: nearly all actives have a fitted effect of over 65% in size
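IDH1-R132H (0.5 ug/mL) preincubated 30 min with compound, then NADPH (0.016 mM) and alpha-KG (2 mM) added; 80 min at RT, pH 7.5. Remaining NADPH coupled via diaphorase/resazurin to fluorescence (540/590 nm); concentration-response curves normalized to no-enzyme control.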
GLS inh – qHTS for Inhibitors of Glutaminase (GLS); Glutaminase kidney isoform, mitochondrial (Homo sapiens), O94925; GLS enzymatic activity, qHTS titration; 410,000 compounds, 0.21% hits; Potency, µM (highest dose often 45.5 µM), without a hit: at the highest dose activity change, negative = inhibition, usual class: inhibitors
Target sequence (O94925 whole entry, looked up, canonical isoform): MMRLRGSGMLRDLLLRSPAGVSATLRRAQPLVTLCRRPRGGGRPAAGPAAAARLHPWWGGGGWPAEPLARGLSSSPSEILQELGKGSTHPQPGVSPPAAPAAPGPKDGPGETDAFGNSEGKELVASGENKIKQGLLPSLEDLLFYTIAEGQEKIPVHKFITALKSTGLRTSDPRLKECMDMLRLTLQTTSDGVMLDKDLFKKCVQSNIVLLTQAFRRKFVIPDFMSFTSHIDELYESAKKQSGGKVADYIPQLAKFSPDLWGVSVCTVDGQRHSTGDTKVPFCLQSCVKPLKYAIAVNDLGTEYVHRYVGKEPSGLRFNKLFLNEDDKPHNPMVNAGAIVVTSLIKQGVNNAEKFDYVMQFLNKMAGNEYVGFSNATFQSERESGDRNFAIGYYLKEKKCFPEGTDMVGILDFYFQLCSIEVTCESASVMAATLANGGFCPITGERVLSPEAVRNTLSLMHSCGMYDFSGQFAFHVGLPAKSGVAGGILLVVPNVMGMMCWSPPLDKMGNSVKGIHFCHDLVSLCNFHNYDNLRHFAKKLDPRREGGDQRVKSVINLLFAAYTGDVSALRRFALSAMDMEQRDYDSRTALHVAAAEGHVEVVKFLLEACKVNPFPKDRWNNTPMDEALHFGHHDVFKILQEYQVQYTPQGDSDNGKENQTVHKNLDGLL
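Enzyme dispensed in phosphate buffer (45 mM, pH 8.2, 0.02% Tween-20), compounds pinned in, then 1 mM L-glutamine solution and the glutamate oxidase–HRP–Amplex Red mix added; fluorescence read immediately and again after 30 min at room temperature.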
TrxR1 substrate – qHTS Assay for Substrates of Mammalian Selenoprotein Thioredoxin Reductase 1 (TrxR1): qHTS | Thioredoxin reductase 1, cytoplasmic (Rattus norvegicus), O89049 | purified TrxR1 substrate turnover, NADPH consumption readout | Potency, µM (highest dose often 114 µM), for the others: at the top dose activity change, negative = substrate turnover | 390,000 compounds, 0.01% hits; further: nearly all actives have a fitted effect of over 50% in size
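Rat TrxR1, dispensed at 90 nM, was prereduced with 400 uM NADPH (final) for 5 min at ~22 deg C, then incubated with compound 15 min before 400 uM selenite. A first-read NADPH fluorescence drop versus no-compound background flagged substrates.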
rTrxR1 inhibitor – qHTS Assay for Inhibitors of Mammalian Selenoprotein Thioredoxin Reductase 1 (TrxR1): qHTS; Potency, µM (titrated, usually from 114 µM), for the others: at the highest dose activity change, negative = inhibition, most hits filed as inhibitors; recombinant rTrxR1, NADPH fluorescence consumption, selenite substrate; 390,000 compounds, 1% hits; Thioredoxin reductase 1, cytoplasmic (Rattus norvegicus), O89049; further: nearly all actives have a fitted effect of over 65% in size
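Rat TrxR1 (90 nM in the dispensed reagent) was pre-reduced with 400 uM NADPH for 5 min at room temperature, then incubated with compound for 15 min. After 400 uM selenite was added, NADPH fluorescence (Ex 340/Em 450 nm) was followed for 8 min.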
Numbers without * were called inactive; ? = inconclusive; / = not tested or not shown; ! = repeats disagree; [ ] = remark or other dose. The call rests on the fitted dose curve; in most records, active means well fitted curve in the direction sought with a large enough effect; inconclusive means small, poorly fitted or top-dose-only effect, or another doubt; inactive means no such curve, though single readings can be large; an effect the other way counts as inactive or inconclusive. On the % scale 0 is the no-effect control and ±100 the full control effect; potency means the concentration at half of the fitted maximal effect.

SMILES | IDH1 R132H inh | GLS inh | TrxR1 substrate | rTrxR1 inhibitor
CC1=NN(C(N)=S)C(=O)C1N=Nc1cccc(Cl)c1 (stereo not drawn) | ? | 15.2% | 0.3% | ?
O=C(Nc1ccc(Br)cc1F)c1ncoc1-c1ccco1 | -2.1% | -1.1% | 4.1%[57.1 µM] | 6.3%[57.1 µM]
COC(=O)c1cc2oc3ccccc3c2n1CC(=O)Nc1ccc(N(C)C)cc1 | -4.8% | -3.4% | 2.0% | 32.9%
CCN(CC(=O)Nc1c(F)cccc1F)C(=O)/C=C/c1ccc2ccccc2n1 | 0.3% | 10µM* | -0.6% | -15.3%
O=C(C(Cc1ccccc1)n1cccc1)N1CCN(c2ccccc2)CC1 (stereo not drawn) | 26.0% | 3.4% | 9.5%[57.1 µM] | 16.4%[57.1 µM]
CCOc1ccc2nc(N(Cc3cccnc3)C(=O)c3ccco3)sc2c1 | 54.3% | 1.9% | -1.3%[57.1 µM] | 2.0%[57.1 µM]
Cc1oc(=O)c(NC(=O)c2ccccc2)cc1C(=O)c1ccccc1 | 1.4% | 12.9% | -7.5% | 39.8µM*
O=C(c1cccc(Cl)c1Cl)N(Cc1ccco1)Cc1cccs1 | / | / | 0.9% | 12.6µM*
CCOC(=O)C1=C(C)NC(=S)NC1c1ccc(-c2cccc(Cl)c2C)o1 (stereo not drawn) | 0.9% | -5.8% | 8.8% | 22.4µM*
CCCCCCCCCCC/C=C\C(C)(C)/C=C\CCCC(=O)O | / | / | -10.8%[57.1 µM] | ?
O=C(Sc1ccc(Cl)cc1)c1ccccn1 | 0.1% | -4.2% | -3.5% | 1.12µM*
CCCOc1ccc(F)cc1-c1cc(C(=O)Nc2ccc(C(C)C)cc2)[nH]n1 | / | -1.4% | / | /
O=C(C#Cc1ccccc1)c1ccco1 | 11.2% | 13.4% | -0.8% | 0.251µM*
CC(Nc1ccc(F)cc1)=[N+](C)CCNS(=O)(=O)c1ccc(Cl)cc1 | 0.0% | 0.7% | -4.8% | 79.4µM*
C=CCOC(=O)/C(=C/c1ccco1)NC(=O)/C=C/c1ccccc1 | 6.8% | 10.7% | -4.7% | 17.8µM*
CC(=O)c1c(O)cc(O)cc1O | -13.5% | 18.1% | -2.5% | 3.55µM*
CCOc1cc(/C=C(\C#N)C(=O)Nc2cccc(C(=O)O)c2)ccc1OCc1ccccc1Cl | 32.9µM* | -4.3% | 4.2% | 16.0%
COc1ccc(CC(=O)NO)cc1 | / | / | 4.2% | 8.6%
COC(=O)CCC(=O)OC1(C)C(=O)C2=COC(c3ccc(OC)cc3)=CC2=C(Br)C1=O (stereo not drawn) | 9.3% | ? | -7.4% | 14.1µM*
C/C(=N\NC(=O)CN1CCN(c2ccc(F)cc2)CC1)c1ccco1 | -4.6% | 9.9% | 7.0%[57.1 µM] | 9.6%[57.1 µM]
CC(=O)SC1CC(=O)N(c2c(C)cccc2C)C1=O (stereo not drawn) | 1.6% | -3.7% | 4.1% | -23.3%
COC(=O)c1ccccc1NC(=S)NC(=O)c1ccccc1C | 2.5% | -6.9% | 5.8% | 11.2µM*
c1ccc(C2Nc3cccc4cccc(c34)N2)cc1 | 7.4% | 7.1% | 9.6% | ?
CC(CS(=O)(=O)c1ccc2c(c1)NC(=O)CS2)C(=O)NCc1ccccc1Cl (stereo not drawn) | -7.1% | 11.2µM* | -0.9% | 7.5%
CC(C)Cn1c(C(C)C)nc([N+](=O)[O-])c1S(=O)(=O)c1ccc(F)cc1 | 5.0% | 5.8% | 2.8% | ?
SMILES | IDH1 R132H inh | GLS inh | TrxR1 substrate | rTrxR1 inhibitor
CC(C)N1[N]C(=C2C=c3cc(O)ccc3=N2)c2c(N)ncnc21 | / | -0.2% | / | /
CN1CCCc2cc(/C=C/c3ccnc4ccccc34)ccc21 | / | / | -1.4% | -15.8%
COc1ccc(OC)c(/C=C/c2c3ccccc3cc[n+]2C)c1 | / | / | -12.6% | -14.7%
Cc1noc(-c2ccc(N3CCC(C)CC3)c([N+](=O)[O-])c2)n1 | 14.3% | -12.2% | -10.2% | -4.5%
c1ccc(SSc2ccccn2)nc1 | -5.2% | 10µM* | 3.4%[11.4 µM] | 3.7%[11.4 µM]
Fc1ccccc1-n1ncc2c1ncn1nc(-c3ccccc3Cl)nc21 | / | 2.7% | 4.7% | 26.7%
Cc1ccc(CCNC(=O)CCCn2nc(C)c3c(C)n(-c4ccccc4)nc3c2=O)cc1 | -13.5% | -0.9% | -1.9% | 5.1%
Cc1ccc(C(=O)c2no[n+]([O-])c2C(=O)c2ccc(C)cc2)cc1 | 7.8% | 0.0% | -3.2% | 0.891µM*
CC(C)c1cc(NC(=O)CCl)on1 | 5.4% | 3.7% | 0.4% | 50.1µM*
Cc1ccc(O)c(N=Cc2sc3ccccc3c2Cl)c1 | 14.5% | 11.2µM* | 9.5%[57.1 µM] | -18.8%
Cc1cc2nc(-c3ccccc3)c(Cc3ccsc3)n2c(C)c1Br | / | 5.2% | / | /
CCc1cc2ccc(C)cc2nc1SCC(=O)N1CCN(C(=O)c2ccco2)CC1 | -3.2% | 9.6% | 4.1% | 3.98µM*
O=S(=O)(NC(=S)NC1CCCCC1)c1ccc(Br)cc1 | -21.7% | ? | 13.5% | 2.82µM*
CC1(C)Cc2c(c(N3CCOCC3)nc3sc4c(NCc5ccccc5)nnnc4c23)CS1 | -1.6% | -11.7% | 3.9% | -13.3%
COC(=O)c1cc(S(=O)(=O)N2CCOCC2)c(Cl)cc1N1CCOCC1 | 10.7% | 7.5% | -12.8% | -19.3%
CCN(CC)CCCNC(=O)C1CCN(S(C)(=O)=O)CC1 | 10.0% | 5.2% | 3.9%[57.1 µM] | 16.9%[57.1 µM]
CCC(=O)NC1=C(Nc2ccc(N)cc2)C(=O)c2ccccc2C1=O | 8.9% | 7.08µM* | 10.8%[57.1 µM] | 16.3%[57.1 µM]
CCOc1cc(N2C(=O)CC3CS(=O)(=O)CC32)c(OCC)cc1NC(=O)c1ccccc1 (stereo not drawn) | 9.6% | 22.4µM* | 9.5%[57.1 µM] | -5.0%
COc1cccc(C=C(C#N)C(=O)c2ccccc2)c1 | / | 20.6% | / | /
Cc1oc(-c2ccccc2F)nc1CS(=O)CC(=O)NCc1cccs1 (stereo not drawn) | 2.6% | 1.6% | 5.0%[57.1 µM] | ?
CC(Sc1ccsc1[N+](=O)[O-])C(=O)NCc1ccco1 (stereo not drawn) | -5.5% | 0.6% | -6.0% | 20µM*
COc1ccc(-c2nc(CS(=O)CC(=O)NC3CCCCC3)c(C)o2)cc1OC (stereo not drawn) | 0.0% | -14.8% | 7.6% | 50.1µM*
Cc1ccc(NC2=C(Cl)C(=O)c3ccccc3C2=O)cc1 | -3.9% | -6.1% | -6.1% | 3.55µM*
CC1CCCCN1CCCNC(=O)c1[nH]c2ccccc2c1Sc1ccc(Cl)cc1 (stereo not drawn) | 4.5% | 2.3% | 1.8% | 9.0%
CCc1cccc(C)c1NC(=O)c1cn2c3c(ccc(Cl)c3c1=O)OC(C)C2 (stereo not drawn) | -4.4% | 1.1% | -5.6% | 2.1%
CCOC(=O)c1c(-c2ccc(C)o2)csc1NC(=O)CSc1nncs1 | 1.3% | 62.7% | 0.9%[57.1 µM] | 2.24µM*
